About 2,000 (36%) of roughly 5,500 compounds were called active. About 18% were inconclusive and are not listed. No stated cut-off is given here; in the data, active means normalized growth mostly below about 0.91 (no sharp cut-off); inconclusive means no clear call, values can overlap the other calls; inactive means mostly above about 0.92. Some of the results follow.
Assay: chemical genetic growth profiling, strain panel (AID 1159580);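 further: tested at 20 µM; growth read once vehicle control cultures reached saturation at 30 °C; 1 = growth at the plate median or of vehicle wells; lower values mean less growth of the strain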
Settings: growth OD

Measured: normalized growth

CCC(=O)O[C@H]1CCC2C3CCC4=CC(=O)CC[C@]4(C)C3CC[C@@]21C (some centres not stated)
active: S. cerevisiae deletion strains, locus YKL085W, strain MDH1 (second series), hits give low values 0.901 | S. cerevisiae deletion strains, locus YKL085W, strain MDH1, hits give low values 0.901 | S. cerevisiae deletion strains, locus YKL160W, strain elf1, hits give low values 0.882 | S. cerevisiae deletion strains, locus YKR001C, strain vps1, hits give low values 0.861 | S. cerevisiae deletion strains, locus YLR039C, strain RIC1, hits give low values 0.653 | S. cerevisiae deletion strains, locus YLR258W, strain gsy2, hits give low values 0.899 | S. cerevisiae deletion strains, locus YLR262C, strain YPT6 (second series), hits give low values 0.671 | S. cerevisiae deletion strains, locus YLR320W, strain mms22, hits give low values 0.83 | S. cerevisiae deletion strains, locus YLR330W, strain CHS5, hits give low values 0.821 | S. cerevisiae deletion strains, locus YLR342W, strain FKS1 (second series), hits give low values 0.745 | S. cerevisiae deletion strains, locus YLR342W, strain FKS1, hits give low values 0.779 | S. cerevisiae deletion strains, locus YLR371W, strain rom2, hits give low values 0.783 | S. cerevisiae deletion strains, locus YLR418C, strain cdc73, hits give low values 0.672 | S. cerevisiae deletion strains, locus YML032C, strain rad52, hits give low values 0.889 | S. cerevisiae deletion strains, locus YMR205C, strain PFK2, hits give low values 0.785 | S. cerevisiae deletion strains, locus YMR223W, strain ubp8, hits give low values 0.888 | S. cerevisiae deletion strains, locus YNL071W, strain lat1, hits give low values 0.719 | S. cerevisiae deletion strains, locus YNL233W, strain BNI4, hits give low values 0.803 | S. cerevisiae deletion strains, locus YNL248C, strain rpa49, hits give low values 0.86 | S. cerevisiae deletion strains, locus YNL307C, strain MCK1, hits give low values 0.679 | S. cerevisiae deletion strains, locus YOR083W, strain WHI5, hits give low values 0.796 | S. cerevisiae deletion strains, locus YOR106W, strain vam3, hits give low values 0.837 | S. cerevisiae deletion strains, locus YOR184W, strain ser1, hits give low values 0.523 | S. cerevisiae deletion strains, locus YOR270C, strain vph1, hits give low values 0.653 | S. cerevisiae deletion strains, locus YPL051W, strain arl3, hits give low values 0.89 | S. cerevisiae deletion strains, locus YPL078C, strain atp4, hits give low values 0.869
inactive: S. cerevisiae deletion strains, locus YJR066W, strain TOR1, hits give low values 0.884 | S. cerevisiae deletion strains, locus YKL009W, strain mrt4, hits give low values 0.974 | S. cerevisiae deletion strains, locus YKL068W, hits give low values 0.972 | S. cerevisiae deletion strains, locus YKR026C, strain gcn3, hits give low values 0.96 | S. cerevisiae deletion strains, locus YKR091W, strain srl3, hits give low values 0.948 | S. cerevisiae deletion strains, locus YLL001W, strain dnm1, hits give low values 0.989 | S. cerevisiae deletion strains, locus YLL026W, hits give low values 0.971 | S. cerevisiae deletion strains, locus YLL041C, strain sdh2, hits give low values 0.957 | S. cerevisiae deletion strains, locus YLR027C, strain aat2, hits give low values 0.93 | S. cerevisiae deletion strains, locus YLR058C, strain SHM2, hits give low values 0.956 | S. cerevisiae deletion strains, locus YLR102C, strain apc9, hits give low values 0.99 | S. cerevisiae deletion strains, locus YLR113W, strain HOG1, hits give low values 0.941 | S. cerevisiae deletion strains, locus YLR221C, strain rsa3, hits give low values 0.925 | S. cerevisiae deletion strains, locus YLR262C, strain YPT6, hits give low values 0.633 | S. cerevisiae deletion strains, locus YLR268W, strain sec22, hits give low values 0.934 | S. cerevisiae deletion strains, locus YLR357W, strain rsc2, hits give low values 0.944 | S. cerevisiae deletion strains, locus YLR370C, strain arc18, hits give low values 0.955 | S. cerevisiae deletion strains, locus YLR384C, strain iki3, hits give low values 0.969 | S. cerevisiae deletion strains, locus YML016C, strain PPZ1, hits give low values 0.982 | S. cerevisiae deletion strains, locus YML120C, strain ndi1, hits give low values 0.952 | S. cerevisiae deletion strains, locus YML124C, strain tub3, hits give low values 0.972 | S. cerevisiae deletion strains, locus YMR058W, strain fet3, hits give low values 0.916 | S. cerevisiae deletion strains, locus YMR078C, strain ctf18, hits give low values 0.978 | S. cerevisiae deletion strains, locus YMR125W, strain sto1, hits give low values 0.913 | S. cerevisiae deletion strains, locus YMR129W, hits give low values 0.942 | S. cerevisiae deletion strains, locus YMR231W, strain pep5, hits give low values 0.957 | S. cerevisiae deletion strains, locus YMR263W, strain SAP30, hits give low values 0.963 | S. cerevisiae deletion strains, locus YMR307W, strain GAS1, hits give low values 0.917 | S. cerevisiae deletion strains, locus YNL067W, strain RPL9B, hits give low values 0.985 | S. cerevisiae deletion strains, locus YNL183C, strain NPR1, hits give low values 0.89 | S. cerevisiae deletion strains, locus YNL250W, strain rad50, hits give low values 1 | S. cerevisiae deletion strains, locus YNL271C, strain bni1, hits give low values 0.963 | S. cerevisiae deletion strains, locus YNL298W, strain CLA4, hits give low values 0.949 | S. cerevisiae deletion strains, locus YNL322C, strain KRE1 (second series), hits give low values 0.952 | S. cerevisiae deletion strains, locus YNL322C, strain KRE1, hits give low values 0.958 | S. cerevisiae deletion strains, locus YNR049C, strain mso1, hits give low values 0.932 | S. cerevisiae deletion strains, locus YNR052C, strain pop2, hits give low values 0.924 | S. cerevisiae deletion strains, locus YOL006C, strain TOP1, hits give low values 0.74 | S. cerevisiae deletion strains, locus YOL012C, strain htz1 0.608 | S. cerevisiae deletion strains, locus YOL147C, strain pex11, hits give low values 0.967 | S. cerevisiae deletion strains, locus YOR001W, strain rrp6, hits give low values 0.971 | S. cerevisiae deletion strains, locus YOR061W, strain CKA2, hits give low values 0.971 | S. cerevisiae deletion strains, locus YOR069W, strain VPS5, hits give low values 0.976 | S. cerevisiae deletion strains, locus YOR070C, strain gyp1, hits give low values 0.944 | S. cerevisiae deletion strains, locus YOR080W, strain dia2, hits give low values 0.941 | S. cerevisiae deletion strains, locus YOR136W, strain idh2, hits give low values 0.965 | S. cerevisiae deletion strains, locus YOR144C, strain elg1, hits give low values 0.968 | S. cerevisiae deletion strains, locus YOR231W, strain MKK1, hits give low values 0.988 | S. cerevisiae deletion strains, locus YOR265W, strain rbl2, hits give low values 0.946 | S. cerevisiae deletion strains, locus YOR290C, strain snf2, hits give low values 0.892 | S. cerevisiae deletion strains, locus YOR316C, strain cot1, hits give low values 0.987 | S. cerevisiae deletion strains, locus YPL055C, strain LGE1, hits give low values 0.794 | S. cerevisiae deletion strains, locus YPL106C, strain sse1, hits give low values 0.906 | S. cerevisiae deletion strains, locus YPL240C, strain hsp82, hits give low values 0.978 | S. cerevisiae deletion strains, locus YPL256C, strain CLN2, hits give low values 0.982 | S. cerevisiae deletion strains, locus YPR119W, strain clb2, hits give low values 0.981 | S. cerevisiae deletion strains, locus YPR141C, strain kar3, hits give low values 0.976 | S. cerevisiae deletion strains, locus YPR163C, strain tif3, hits give low values 0.933 | S. cerevisiae deletion strains, locus YPR167C, strain met16, hits give low values 0.971 | S. cerevisiae deletion strains, strain wtn01, hits give low values 0.924 | S. cerevisiae strains, strain wild type, hits give low values 0.944

— PubChem BioAssay AID1159580 (chemical genetic matrix, 2015)
